# Source: PubChem (National Center for Advancing Translational Sciences (NCATS))
# TrxR1 substrate: qHTS Assay for Substrates of Mammalian Selenoprotein Thioredoxin Reductase 1 (TrxR1): qHTS; Thioredoxin reductase 1, cytoplasmic (Rattus norvegicus), O89049; purified TrxR1 substrate turnover, NADPH consumption readout; Potency, µM (titrated, usually from 114 µM), without a hit: top-dose activity change, negative = substrate turnover; 390,000 tested, 0.01% active; further: potency means the concentration at half of the fitted maximal effect; nearly all actives have a fitted effect of over 50% in size
# Target sequence (O89049 whole entry, looked up): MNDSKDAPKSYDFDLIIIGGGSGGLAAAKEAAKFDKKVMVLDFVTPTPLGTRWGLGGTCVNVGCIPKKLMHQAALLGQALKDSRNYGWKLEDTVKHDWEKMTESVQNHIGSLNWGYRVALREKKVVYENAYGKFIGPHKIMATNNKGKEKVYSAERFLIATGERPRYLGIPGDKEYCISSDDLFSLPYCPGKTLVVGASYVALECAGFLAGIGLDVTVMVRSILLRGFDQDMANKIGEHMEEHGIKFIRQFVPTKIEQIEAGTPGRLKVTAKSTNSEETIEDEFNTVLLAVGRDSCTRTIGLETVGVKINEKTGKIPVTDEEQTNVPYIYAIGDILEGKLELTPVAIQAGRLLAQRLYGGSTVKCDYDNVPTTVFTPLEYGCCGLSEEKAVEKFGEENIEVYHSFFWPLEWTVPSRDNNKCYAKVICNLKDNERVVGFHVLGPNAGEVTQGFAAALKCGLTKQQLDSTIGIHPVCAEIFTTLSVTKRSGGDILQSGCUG
#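 Rat TrxR1, dispensed at 90 nM, was prereduced with 400 uM NADPH (final) for 5 min at ~22 deg C, then incubated with compound 15 min before 400 uM selenite. A first-read NADPH fluorescence drop versus no-compound background flagged substrates.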
# PI4K2A inh: qHTS for small molecular inhibitors of PI4K2A. Phosphatidylinositol 4-kinase type 2-alpha (Homo sapiens), Q9BTU6. 420,000 tested, 0.13% active. activity change, negative = inhibition, % at 76.9 µM. purified PI4K2A, ADP-Glo luminescence, 1 h; hits give low values; in the data active means activity change below about -50%; inconclusive means mostly about -30% to -49%;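 further: -100% = wells without enzyme as full effect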
#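 PI4K2A activity was measured by ADP-Glo luminescence: enzyme (4 ug/mL stock) and phosphatidylinositol (1.2 mM stock) in Tris pH 7.5/MgCl2/EGTA/Triton X-100 buffer were reacted with ATP (300 microM stock) for one hour at ambient temperature.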
# GALK inhibitor: qHTS Assay for Inhibitors of Human Galactokinase (GALK); Purified GALK, Kinase-Glo residual ATP luminescence; Potency, µM (titrated, usually from 57.5 µM), for inactives: top-dose activity change, negative = inhibition, most hits filed as inhibitors; 270,000 tested, 0.007% active; further: potency means the concentration at half of the fitted maximal effect
#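 ATP-depletion format; final 35 uM ATP, 100 uM D-galactose, 5 nM enzyme; pH 8.0 HEPES/Mg2+ buffer; 60 min RT; luminescence read 10 min after detection reagent.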
# PKM2 act: qHTS Assay for Activators of Human Muscle isoform 2 Pyruvate Kinase; Pyruvate kinase PKM (Homo sapiens), P14618; purified PKM2, Kinase-Glo ATP luminescence, activation; response scale: 0% is enzyme alone, no compound; Potency, µM (titrated, usually from 57.5 µM), for inactives: at the top dose activation, usual class: activators; 260,000 tested, 0.34% active; further: potency means the concentration at half of the fitted maximal effect; nearly all actives have a fitted effect of over 55% in size
#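 Kinase-Glo luminescence reports ATP generated from ADP (0.1 mM) and PEP (0.5 mM) by purified hPK-M2 after 1 h at room temperature, pH 7.2 imidazole buffer; intermediate enzyme activity allows detecting inhibitors and activators.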
# TrxR1 inh: qHTS Assay for Inhibitors of Mammalian Selenoprotein Thioredoxin Reductase 1 (TrxR1): qHTS; recombinant rTrxR1, NADPH fluorescence consumption, selenite substrate; Potency, µM (highest dose often 114 µM), for the others: at the highest dose activity change, negative = inhibition, usual class: inhibitors; 390,000 tested, 1% active; AID 588453, 2011; further: potency means the concentration at half of the fitted maximal effect; nearly all actives have a fitted effect of over 65% in size
#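 Rat TrxR1 (90 nM in the dispensed reagent) was pre-reduced with 400 uM NADPH for 5 min at room temperature, then incubated with compound for 15 min. After 400 uM selenite was added, NADPH fluorescence (Ex 340/Em 450 nm) was followed for 8 min.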
# An asterisk follows results filed as active; ? = inconclusive; · = no result given; [ ] = dose if it differs, or a comment. Rows were chosen to be rich in hits. Some 1.2% of all compounds tested hit in one or more screens of this group. Unless noted, the call rests on the fitted dose curve; in most records, active means well fitted curve in the direction sought with a large enough effect; inconclusive means small, poorly fitted or top-dose-only effect, or another doubt; inactive means no such curve, though single readings can be large; an effect the other way counts as inactive or inconclusive. Unless noted, on the % scale 0 is the no-effect control and ±100 the full control effect.
SMILES,TrxR1 substrate,PI4K2A inh,GALK inhibitor,PKM2 act,TrxR1 inh
COC(=O)N1C(=O)[C@](CC(C)C)(c2ccccc2)N1C(=O)OC,-6%,-8,·,2%,2µM*
O=C(NCc1ccco1)/C(=C\c1ccco1)NC(=O)c1ccco1,-8%,-3,-1%,17%,50µM*
Cc1ccc(/C=C/c2nc3ccccc3n2S(=O)(=O)c2ccc(Br)cc2)cc1,-8%[57.1 µM],-63*,·,·,14%[57.1 µM]
COCCn1c(CCC(=O)O)ccc1-c1cccs1,20%,-3,-1%,17%,?
Cc1cc2c(cc1S(=O)(=O)Nc1cccc(F)c1)n(C)c(=O)c(=O)n2C,2%,1,·,2µM*,25%
CS(=O)(=O)c1ccc(S(=O)CC(=O)Oc2ccc(Cl)cc2)c([N+](=O)[O-])c1 (stereo unspecified),4%[57.1 µM],-6,-1%,16%,1.8µM*
Cc1ccc(-c2nc(-c3ccccn3)no2)cc1,7%[57.1 µM],-75*,14%,-81%,6%[57.1 µM]
CCOCCCNC1=C(Cl)C(=O)c2ccccc2C1=O,-20%,-27,4%,-1%,7.1µM*
S=C(NCCCc1cnc[nH]1)NCCCN(Cc1ccc(Cl)cc1)c1ncc(Br)cn1,-8%,·,·,·,-8%
CC(C)(C)OC(=O)N1CC=C2C(C#N)=C(N)C(C#N)(C#N)C(c3cccs3)C2C1 (stereo unspecified),-1%,10,0%,5%,?
CCOC(=O)Cc1csc(NC(=O)NC2(C(F)(F)F)Oc3ccccc3O2)n1,-5%,1,0%,-2%,11µM*
CC(Oc1ccccc1)C(=O)N[C@@H]1C(=O)N2[C@@H]1SC(C)(C)[C@@H]2C(=O)OCc1ccccc1 (stereo partly specified),1%,·,·,·,50µM*
O=c1[nH][nH]c(=O)c2c(NS(=O)(=O)c3ccccc3)cccc12,-15%[57.1 µM],3,1%,11µM*,27%[57.1 µM]
O=C(CN1CCN(S(=O)(=O)c2ccc(F)cc2)CC1)c1ccc(O)c(O)c1,-11%[57.1 µM],-4,0%,10%,-66%
COC(=O)c1cc(C#N)c(=O)[nH]c1C,0%,3,-1%,-3%,0%
COC(=O)c1c(-c2cccs2)csc1NC(=O)c1ccc(C(C)(C)C)cc1,13%,0,·,·,23%
CCCN(C(=O)c1cc2c(s1)CCC2)c1c(N)n(Cc2ccccc2)c(=O)[nH]c1=O,9%[57.1 µM],-6,-2%,22µM*,31%[57.1 µM]
O=C(c1cc2cc(Cl)ccc2[nH]1)N1CCN(C(=O)c2ccco2)CC1,5%,0,0%,·,50µM*
Cc1ccc(CCNC(=O)CCCn2c(=O)c3ccccc3n(Cc3ccccc3C)c2=O)cc1,2%,2,·,·,15%
O=C(NCCN1C(=O)S/C(=C/c2cccnc2)C1=O)c1ccc(S(=O)(=O)N2CCCC2)cc1,-1%,-4,·,·,-19%
CC(=O)CCS(=O)(=O)c1ccc(Oc2ccc(S(=O)(=O)CCC(C)=O)cc2)cc1,-2%,-17,0%,0%,50µM*
CCCCCC(=O)NC1CCCCN(Cc2ccc(C)cc2)C1=O (stereo unspecified),·,-7,·,·,·
COc1ccc(NC2=CC(c3ccc(OC)c(OC)c3)N(c3ccc(OC)cc3)C2=O)cc1 (stereo unspecified),-10%,-1,·,-13%,?
CC1=NOC2(C1)N(C)c1ccccc1C2(C)C (stereo unspecified),6%,-3,-2%,-14%,8%
O=C(CSc1nnc(-c2ccccc2)n1Cc1ccccc1)N1CCCC1,18%[57.1 µM],2,-2%,-9%,30%[57.1 µM]
SMILES,TrxR1 substrate,PI4K2A inh,GALK inhibitor,PKM2 act,TrxR1 inh
Cc1cccc(N(C(=O)CNC(=O)c2ccco2)C(C(=O)NC2CCCCC2)c2cccnc2)c1 (stereo unspecified),16%[0.0914 µM],1,-2%,-3%,21%[57.1 µM]
COc1ccc(C(=O)O/N=C(\C)c2nccs2)cc1,-7%[57.1 µM],?,10%,-11%,19%[57.1 µM]
Cc1ccc(-c2cnn(-c3ccccc3)c2N)cc1,-16%,-76*,·,·,?
CCCN1C(=O)/C(=C/c2ccc(C)o2)SC1=Nc1ccc(OC)cc1,-11%,-2,0%,1%,?
Cc1cc2nc(-c3ccc(SCC(=O)N4CCN(C(=O)c5ccco5)CC4)nc3)[nH]c2cc1C,43%,0,2%,-15%,13µM*
Cc1cc(NS(=O)(=O)c2ccc(NC(=O)COc3ccccc3Br)cc2)no1,0%,-1,·,·,21%
CCn1c2ccccc2c2cc(NC(=O)c3coc(=O)c(Br)c3)ccc21,·,·,-2%,-2%,·
COc1cc(C(C#N)N2CCC(c3ccccc3)=N2)ccc1O (stereo unspecified),-4%,1,0%,0%,22µM*
CC(C)(C)C1CCc2onc(C(=O)Nc3sc4c(c3C#N)CCCC4)c2C1 (stereo unspecified),7%,-4,·,·,-3%
COC1=C/C(=C/c2c(O)c(C#N)c3ccccn23)C=CC1=O,-7%,-8,0%,-2%,13µM*
COc1ccc(NC(=O)CSc2nc(NS(=O)(=O)c3ccccc3)cc(=O)[nH]2)cc1,6%,-53*,-2%,-7%,45%
CC(=O)N1CCN(/[N+]([O-])=N/Oc2ccc([N+](=O)[O-])cc2[N+](=O)[O-])CC1,-4%,·,·,·,10µM*
COC(=O)c1sc(N)c(C(=O)OC)c1COC(=O)c1c(C)noc1C,3%,4,8%,-2%,21%
COc1ccc(C(=O)OCCN2CCCCC2)cc1,-2%,-2,0%,-8%,-2%
Cc1ccc(Cl)c(NC(=O)COC(=O)c2ccccc2C(=O)c2ccc(Cl)c([N+](=O)[O-])c2)c1Cl,-8%,6,1%,-2%,-16%
CCOC(=O)c1ccc(-n2c(C)ccc2C)cc1,-17%,4,0%,-7%,-27%
COc1cc(C2Nc3cccc4cccc(c34)N2)cc(OC)c1O,11%,-27,-3%,-15%,16µM*
O=C(CSc1n[nH]c(-c2ccccc2Cl)n1)NCc1ccc(F)cc1,-5%[57.1 µM],-2,·,·,9%[57.1 µM]
Cc1ccc(-n2ncc3c(N4CCCC4)ncnc32)c(C)c1,-3%,-2,1%,25µM*,-1%
O=C(Nc1ccccc1OCc1cc(=O)n2ccccc2n1)c1cccc(Br)c1,-10%[57.1 µM],1,·,·,-24%[57.1 µM]
Cc1cc2cc(C(c3nnnn3Cc3ccco3)N3CCCCC3)c(=O)[nH]c2cc1C (stereo unspecified),10%,-2,-1%,12%,-18%
CCOc1ccc(C(=O)NC2C(=O)N3C(C(=O)O)=C(COC(C)=O)CSC23)cc1OCC (stereo unspecified),-6%,-3,·,·,56µM*
O=C1NCCCC2c3c(cc(Br)c(O)c3Br)OC12N1CCCCC1 (stereo unspecified),1%,-13,0%,5%,25µM*
Cc1ccc(CNC(=O)CCCOc2cc(=O)n(C)c3ccccc23)o1,-4%,5,-2%,13%,40µM*
